# High-throughput results deposited in PubChem BioAssay by The Scripps Research Institute Molecular Screening Center.
# KOR antag MB: OPRK1 (human) antagonism, Maybridge screen; P41145; OPRK1 cells, antagonist mode, fluorescence readout; inhibition, % at 9 µM; hit rate 0.4% among 16,000; AID 652031; in the data active = inhibition above about 50%
# TLR4-MyD88 inh: inhibitors of human TLR4-MyD88 binding; Cell-based TLR4-MyD88 binding inhibition assay; inhibition, % at 10 µM; hit rate 0.06% among 16,000; O00206; in the data active = inhibition above about 45%
# Target sequence (O00206 whole entry, looked up): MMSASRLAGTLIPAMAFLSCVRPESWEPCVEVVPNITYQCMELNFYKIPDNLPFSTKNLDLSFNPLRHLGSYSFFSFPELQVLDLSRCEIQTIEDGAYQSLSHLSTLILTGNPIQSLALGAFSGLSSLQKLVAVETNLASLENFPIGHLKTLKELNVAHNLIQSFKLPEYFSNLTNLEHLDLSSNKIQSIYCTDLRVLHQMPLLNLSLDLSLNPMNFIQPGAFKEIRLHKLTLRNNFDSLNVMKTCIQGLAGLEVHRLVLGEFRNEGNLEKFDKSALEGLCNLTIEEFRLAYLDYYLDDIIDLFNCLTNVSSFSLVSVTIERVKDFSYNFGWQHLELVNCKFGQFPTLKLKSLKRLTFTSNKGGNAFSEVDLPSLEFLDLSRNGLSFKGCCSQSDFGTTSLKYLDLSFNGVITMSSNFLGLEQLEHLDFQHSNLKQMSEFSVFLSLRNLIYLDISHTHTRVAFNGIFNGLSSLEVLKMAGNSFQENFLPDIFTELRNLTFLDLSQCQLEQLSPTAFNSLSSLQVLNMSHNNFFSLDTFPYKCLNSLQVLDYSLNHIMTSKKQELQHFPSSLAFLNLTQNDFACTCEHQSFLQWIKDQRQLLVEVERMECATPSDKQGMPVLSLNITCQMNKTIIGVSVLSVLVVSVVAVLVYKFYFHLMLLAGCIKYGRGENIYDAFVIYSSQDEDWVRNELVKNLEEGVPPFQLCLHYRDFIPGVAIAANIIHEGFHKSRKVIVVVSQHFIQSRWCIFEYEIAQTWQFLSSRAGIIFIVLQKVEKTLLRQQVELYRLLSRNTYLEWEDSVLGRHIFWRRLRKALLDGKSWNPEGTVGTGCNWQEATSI
# * = called active by the depositor; / = no result given. Sampled rows, rich in hits. Any-hit rate of the full collection: about 0.48%.
SMILES,KOR antag MB,TLR4-MyD88 inh
CSc1nsc(SC)c1NC(=O)N(C)C,10,-2
Cc1nn(C)c(=O)c2c(C)noc12,15,/
CC(=O)Nc1cc([N+](=O)[O-])ccc1-n1cc(C)c(C(F)(F)F)n1,0,50*
N#Cc1cccc(C#N)c1Oc1ccc(S(=O)(=O)Nc2ccccc2)cc1,-4,-7
O=C(c1ccc(Cl)cc1)N1CCC(C(F)(F)F)CC1,11,5
Cc1onc(-c2ccccc2)c1CNS(=O)(=O)c1cnn(-c2ccccc2)c1C,106*,4
CS(=O)(=O)/C(C#N)=C\c1ccc(Cl)s1,57*,6
CCCCNc1ccc2c3c(cccc13)C(=O)N(CCCC)C2=O,89*,55*
CCCCCC[n+]1ccccc1/C=C/c1ccc(N(C)C)cc1,72*,64*
Cc1nc(C)c(S(=O)(=O)NCc2c(-c3ccccc3)noc2C)s1,-13,-16
Cc1ccc2nc(-c3sc4ccccc4c3Cl)oc(=O)c2c1,21,3
COc1cc(Sc2ccc(Cl)cc2)ccc1[N+](=O)[O-],-5,3
O=[N+]([O-])c1ccc(N/N=C2\CCOc3ccc(F)cc32)cc1,50*,-1
Cc1cn(S(=O)(=O)c2cn(C)nc2C(F)(F)F)nc1C(F)(F)F,4,1
COc1ccc([N+](=O)[O-])c(S(=O)(=O)c2ccc(Cl)cc2)n1,82*,-8
CSc1n[nH]c(=O)c2cc(C)nn12,11,12
C=CCn1c(-c2cnn(-c3ccccc3)c2N)n[nH]c1=S,-1,-2
CS/C(=N/S(=O)(=O)c1ccccc1)NNc1cc(C(F)(F)F)cc(C)n1,23,0
N#Cc1ccc(OC(=O)c2ccc(Cl)cc2Cl)cc1,11,-2
CC(=O)c1sc2nc(-c3cccs3)cc(C(F)(F)F)c2c1N,89*,22
O=C(Nc1ccc([N+](=O)[O-])cc1)Nc1csc(-c2cccnc2)n1,52*,9
N#Cc1c(S/C=C(\O)c2cc3ccccc3o2)nc2c(c1C(F)(F)F)CCCC2,77*,6
Fc1ccc2c(c1)/C(=N\Nc1cc(C(F)(F)F)ccc1Cl)CCO2,7,2
COc1ccc(/C(N)=N/OCc2c(Cl)cccc2Cl)cc1,0,-11
CCOC(=O)c1cc(N2C(=O)c3ccccc3C2=O)ccc1N1CCCCC1,-17,3
SMILES,KOR antag MB,TLR4-MyD88 inh
O=C(c1nnc(-c2ccccc2)o1)N1CCN(c2ccc(C(F)(F)F)cn2)CC1,5,-10
N#CCC(=O)Nc1ccccc1Oc1cc(Cl)ccc1Cl,-13,-2
O=C1c2ccc(Cl)c3c(N4CCSCC4)ccc(c23)C(=O)N1c1ccccc1,58*,12
COc1ccc(OC)c(S(=O)(=O)NCCc2ccccn2)c1,6,1
O=C(O)/C=C\C(=O)Nc1ccccc1Oc1ccc(Cl)cc1Cl,-19,-3
Cc1cc(C)c2c(N)c(C(=O)Nc3nnc(-c4cccs4)s3)sc2n1,-4,1
COC(=O)CCc1c(C(=O)OCc2ccccc2)[nH]c(C)c1C(=O)OC(C)(C)C,-27,-11
Nc1ccccc1C(=O)N/N=C/c1ccc2c(c1)OCO2,1,-12
N#Cc1cccc(C#N)c1Oc1ccc(N)cc1,94*,0
COc1cc(OC)c2nc(C)c3c(c2c1)CN(C(=O)Nc1cccc(C(F)(F)F)c1)C3,49,2
O=[N+]([O-])c1ccc(NCc2ccc(-c3cccs3)s2)nc1,2,2
O=[N+]([O-])c1ccc(N2CCc3ccccc32)cc1,65*,24
O=C1NC(=S)NC(=O)C1=C/C=C/c1c(O)[nH]c(=S)[nH]c1=O,13,12
Cn1nccc1NC=C(C#N)C#N,-4,-5
Cn1nc(C(F)(F)F)cc1OS(=O)(=O)c1cc(Cl)c(Cl)cc1Cl,2,-2
c1ccc(SCc2cccc(CSc3ccccn3)n2)nc1,3,2
O=[N+]([O-])c1ccc(N2CCC(n3cccc3)CC2)cc1,-4,1
O=C1c2cccc3c([N+](=O)[O-])ccc(c23)C(=O)N1CCCN1CCOCC1,-10,-1
COc1ccc(Oc2ccc([N+](=O)[O-])cc2C(=O)NNC(=O)c2ccc(Cl)cc2Cl)cc1,-2,8
Nc1c(C(=O)N/N=C/c2ccc3c(c2)OCO3)sc2nnc(-c3ccccc3)c(-c3ccccc3)c12,80*,7
CC(=O)Nc1cc([N+](=O)[O-])ccc1Sc1ccccc1N,9,-10
CC1=CS(=O)(=O)c2ccc(Cl)cc21,1,3
Cc1nnsc1C(=O)N1C[C@@H]2CCCC[C@@H]2C[C@@H]1C(=O)NC(C)(C)C,-16,-5
O=c1s[nH]c2ccccc12,8,/
NC(=O)c1csc(-c2cccnc2)n1,10,0
COc1ccc(/C=C(\C#N)S(=O)(=O)c2ccccc2Cl)s1,-8,-5
C=CCn1c(-c2sc3nnc(-c4ccccc4)c(-c4ccccc4)c3c2N)n[nH]c1=S,57*,-5
O=C(Cc1ccccc1)NC1CCN(S(=O)(=O)c2cc(Cl)c(Cl)cc2Cl)CC1,-11,2
COc1ccc(Oc2ccc([N+](=O)[O-])cc2C(=O)N2CCCc3ccccc32)cc1,-1,3
